From PubChem BioAssay
Sampled rows, rich in hits. Any-hit rate of the full collection: about 2.9%.
Pf gamet viab = late stage P. falciparum gametocyte viability inhibitors, primary screen, ATP luminescence, HTS. inhibition, % at 10.9 µM. hit rate 0.065% among 150,000. P. falciparum stage V gametocytes, 24 h;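 active = inhibition above the mean plus 3 SD of compounds within the control limits, set per campaign, cut at about 38% in these data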;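 also: 0% = DMSO wells and 100% = medium only without gametocytes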
Mcl1 Bid PPI = Mcl-1/Bid binding inhibitors, primary screen, biochemical, TR-FRET, 1536-well; TR-FRET Mcl-1/Bid-Dy647 peptide binding; hit rate 0.97% among 220,000; inhibition, % at 21.7 µM; AID 1021, 2008;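 active = compounds that cut the binding signal by more than half at the single screening dose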;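 also: His-tagged Mcl-1 with europium anti-His antibody binding Bid BH3 peptide; 0% = Mcl-1 plus peptide wells and 100% = peptide-only wells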
Mcl1-Noxa inh = Mcl-1/Noxa binding inhibitors, primary screen, biochemical, TR-FRET, 1536-well; Induced myeloid leukemia cell differentiation protein Mcl-1 (Homo sapiens), Q07820; TR-FRET Mcl-1/Noxa peptide binding, 2 h; inhibition, % at 21.7 µM; hit rate 1.5% among 220,000;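 active = compounds that cut the protein-peptide binding signal by more than 50% relative to plate controls in a single-dose test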;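 also: His-tagged Mcl-1 with rhodamine Noxa BH3 peptide and terbium anti-His antibody; 0% = Mcl-1 plus Noxa peptide wells and 100% = peptide-only wells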
Mcl-1 Bim block = inhibitors of Bim peptide binding to Mcl-1, primary screen, biochemical, bead-based flow cytometry, multiplex; Induced myeloid leukemia cell differentiation protein Mcl-1 (Homo sapiens), Q07820; Bim peptide-Mcl-1 binding; inhibition, % at 10 µM; hit rate 0.1% among 190,000; AID 1009, 2008; in the data active = inhibition above about 40%;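 also: 0% = no compound tracer wells and 100% = peptide blocker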
14-3-3 Bad inh = inhibitors of 14-3-3 zeta/Bad binding, primary screen, biochemical, TR-FRET, bovine 14-3-3 zeta | AID 781, 2007 | hit rate 0.71% among 220,000 | inhibition, % at 21.7 µM | 14-3-3 protein zeta/delta (Bos taurus), P63103 | TR-FRET 14-3-3zeta/Dy647-pBad peptide displacement, 1 h;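 active = inhibition above about 70%, limit read from the data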;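 also: 0% = full 14-3-3 plus peptide FRET controls and 100% = background without 14-3-3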
Target sequence (P63103 whole entry, looked up): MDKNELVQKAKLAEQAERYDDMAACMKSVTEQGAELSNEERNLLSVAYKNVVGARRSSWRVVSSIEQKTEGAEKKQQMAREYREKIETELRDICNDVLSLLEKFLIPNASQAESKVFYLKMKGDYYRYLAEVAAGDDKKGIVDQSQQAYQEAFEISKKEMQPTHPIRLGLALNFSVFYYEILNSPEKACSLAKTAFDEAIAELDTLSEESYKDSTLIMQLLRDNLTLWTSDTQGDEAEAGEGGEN
Hck-Nef inh = inhibitors of Nef-activated human Hck kinase, primary screen, biochemical, Z-Lyte FRET, 384-well, Hck-YEEI | Recombinant Hck-YEEI plus Nef, Z-Lyte FRET kinase assay | hit rate 0.68% among 220,000 | inhibition, % at 20 µM | Tyrosine-protein kinase HCK (Homo sapiens), P08631;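 active = Hck-Nef kinase inhibition above about 50%, limit read from the data; inactive = inhibition below that limit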;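 also: 0% = DMSO with Hck plus Nef and 100% = Hck alone without Nef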
* hit, by the source's call; x = not tested or not shown.

SMILES	Pf gamet viab	Mcl1 Bid PPI	Mcl1-Noxa inh	Mcl-1 Bim block	14-3-3 Bad inh	Hck-Nef inh
CN1C(=O)C(=Cc2sc(=O)n(-c3ccccc3)c2N2CCCCC2)C(=O)N(C)C1=O	14.9	96.7*	-5.1	x	-4.6	11.3
O=c1oc2ccccc2c(O)c1[C@H]1c2ccc(O)cc2Oc2c1c(=O)oc1ccccc21	18.7	-0.8	60.7*	x	7.5	-18.3
O=C(c1cn(Cc2ccccc2)c2ccccc12)N1CCCCC1	22.6	-10.0	15.2	-2.0	-10.2	15.0
COc1ccc(CN2CCCCC2c2cccnc2)cc1C (stereo not drawn)	x	-8.2	13.4	2.0	55.1	0.1
O=CC(Br)P(=O)(N1CCOCC1)N1CCOCC1 (stereo not drawn)	-21.3	-71.2	-12.4	x	2.1	-29.8
CCC(C)N1C(=O)/C(=C/c2ccc3c(c2)CCN3CCCCl)C(=O)NC1=S (stereo not drawn)	12.8	39.1	101.2*	-4.0	-3.6	44.5
CCN(CC)C(=O)c1ccc(NC(=O)Nc2ccccc2F)cc1	41.6*	-12.7	8.0	0.0	-3.1	-5.9
Cn1c(O)c(C(c2ccccn2)c2c(O)n(C)c(=S)[nH]c2=O)c(=O)[nH]c1=S	x	4.5	4.4	2.0	76.6*	-1.1
Cc1nn(Cc2ccccc2)c(C)c1C(=O)O	-6.4	6.5	7.2	0.0	-6.2	24.1
Clc1ccccc1N1CCN(Cc2ccc3c(c2)OCO3)CC1	-23.9	x	x	x	x	x
COc1ccccc1N1CCN(Cc2ccc(F)cc2)CC1	-19.7	-11.5	0.2	0.0	-6.2	10.1
Cn1c(O)c(/C=C/C=Nc2ccccc2)c(=O)n(C)c1=S	-1.3	55.5*	70.0*	-4.0	4.7	31.0
CN1C(=O)CN=C(c2ccc(Cl)cc2)c2cc(Cl)ccc21	x	97.3*	15.7	-4.0	3.5	-3.5
CCCN(CC#CCOc1ccc(OC)cc1)CCC	4.2	20.6	18.9	0.0	93.9*	1.4
CCN(CC)CC(O)c1ccc(C2CCCC2)cc1 (stereo not drawn)	19.7	3.4	4.2	-1.0	-0.5	2.4
O=C(Cc1ccccc1)OCCNC(=O)c1cccnc1	x	47.3	12.9	92.0*	70.6*	-16.7
NC1=C([N+](=O)[O-])C(c2ccc3c(c2)OCO3)c2c(c3ccccc3oc2=O)O1 (stereo not drawn)	3.9	-50.9	25.7	x	7.0	19.7
CCOc1ccc(-n2c(-c3ccoc3)nc3ccccc3c2=O)cc1	13.7	96.1*	-7.3	-1.0	0.8	-11.0
CN1CCN(c2cc(N3CCCC3)c([N+](=O)[O-])cc2F)CC1	-15.1	-28.8	-5.6	-2.0	-17.5	0.9
O=C(c1ccc(C(F)(F)F)cc1)C1CCCN(C2CCSCC2)C1 (stereo not drawn)	x	-27.1	6.8	-1.0	-0.7	-8.0
CN1/C(=C\C=C2C(=O)NC(=S)NC2=O)C(C)(C)c2ccccc21	-18.1	82.4*	-35.5	-3.0	-24.1	16.4
Fc1ccc(CNCCc2ccc3c(c2)OCO3)cc1	-3.1	x	x	x	x	x
Brc1ccccc1	x	82.5*	-15.3	x	-0.1	30.0
CCN1CCN(c2cc(N3CCCC3)c(F)cc2[N+](=O)[O-])CC1	8.4	-19.6	64.9*	-3.0	-4.7	1.9
O=C1NC(=O)C(=Cc2ccc(SC3CCCCC3)o2)C(=O)N1	-33.4	-18.6	72.1*	-5.0	16.5	48.8
COc1ccc(CN2CCN(c3ccccc3F)CC2)cc1O	x	80.7*	27.2	0.0	57.7	-20.9
CCC(C)(C)n1nnnc1CN1CCC(n2c(C)nc3cc(C(F)(F)F)ccc32)CC1	x	1.2	-0.2	x	10.2	-8.0
CNS(=O)(=O)c1ccc(-c2ccc(C=C3C(=O)NC(=O)NC3=O)o2)cc1	-14.6	x	x	x	x	x
